Structures are written as SMILES. Compounds without any hit were thinned out: in the full panel of roughly 83,000, 20% have a hit.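 Negative percent growth values reflect cell death: -40 means 40% of the cells present at the start died, and -100 means all died.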 The source made the active and inactive calls. Rule for the calls: active = growth percent below 10; inactive = the rest.

The first test has as its system OVCAR-8 ovarian. As to the kind of experiment: NCI-60 one-dose screen, 48 h (100 = growth as untreated, 0 = no growth, -100 = all killed). The following applies: 10 µM unless noted.
For `CS(=O)(=O)Nc1ccc(C(=O)NC(C(=O)NO)c2ccc(-c3cccc(F)c3)cc2)cc1` (stereo not drawn), the growth was 97.3% (inactive).
For `COc1cccc2c1C=C1CCCCC3=Cc4c(OC)cccc4OC13O2`, the growth is 53.1% (inactive).
The same measure, in the same setting: the result for `COc1cccc(/C(C#N)=C/c2nc3c(N4CCOCC4)nc(Cl)nc3n2C)c1` reads 9.5% (active); that for `NCCOc1ncccc1/C=C1\c2ccccc2-c2ccc(F)cc21`, 14.9% (inactive); that for `Cc1ccc2cccc(Oc3ccc(Nc4ncnc5onc(-c6ccccc6)c45)cc3)c2n1`, 91% (inactive).
Regarding `CCN1C(=O)N(c2ccccc2)C2Nn3c(s/c(=C4\C(=O)N(C(C)C)c5ccccc54)c3=O)=NC21` (stereo not drawn), the growth was 103% (inactive).
Same read-out and setting: the result for `c1ccc2c(c1)oc1cc3sccc3nc12` reads 101% (inactive).
As for `O=C1/C(=C/c2cccc(O)c2)COc2ccc(O)cc21`, the growth is 68.7% (inactive).
Same read-out and setting: the result for `COc1cccc(C(=O)Cn2cc(/C=C(\C#N)S(=O)(=O)c3ccccc3)c3ccccc32)c1` reads 89.3% (inactive); that for `CCOC(=O)C1=C(C)N=c2s/c(=C\c3ccccc3O)c(=O)n2C1c1ccc(OC)c2ccccc12` (stereo not drawn), 13.2% (inactive); that for `Cn1c(/C=C(\C#N)c2ccccc2)nc2c(N3CCOCC3)nc(Cl)nc21`, 8.78% (active).
On the same count and under the same terms, the result for `O=S(=O)(Nc1ncccn1)c1ccc(NC2Nc3nc4ccccc4nc3S2)cc1` (stereo not drawn) reads 98.8% (inactive); that for `COC(=O)C1(C)CCC[C@]2(C)[C@H]3C[C@H]4C(C(C)C)=C[C@]3(CC[C@@H]12)[C@H]1[C@@H]4[C@@H](OCC#CCN2CCOCC2)CC[C@@H]1OCC#CCN1CCOCC1` (stereo partly drawn), 83.2% (inactive); that for `O=c1c2cc(F)ccc2sc2c(Nc3ccncc3)nc3ccccc3c12`, -18% (active).
For the molecule `O=C(Cc1ccccc1)NC(c1ccc(Cl)cc1)c1c(O)ccc2ccccc12` (stereo not drawn), the growth is 5.43% (active).
On to `Cc1c(-c2noc(-c3ccc([N+](=O)[O-])cc3)n2)no[n+]1[O-]`, for which the growth is 107% (inactive).
`O=C(c1ccccc1)N(CCc1ccc(Cl)cc1)C(=S)N(C(=O)c1ccccc1)c1ccccc1`: the growth is 106% (inactive).
Still for that read-out and setting: the result for `Cc1cc2c(c(C)c1Cl)C(=O)/C(=C/c1cccc([N+](=O)[O-])c1)O2` reads 94.4% (inactive); that for `CCN1C(=O)N(CC)C2C1NC(=S)N2/N=C/C=C/c1ccccc1OC` (stereo not drawn), 14.8% (inactive).
On the same count and under the same terms, the result for `O=C1Nc2ccccc2/C1=C/c1cccs1` reads 91.6% (inactive); that for `COC(=O)/C(=C\c1c(-c2ccccc2)[nH]c2ccccc12)S(C)(=O)=O`, 36.7% (inactive).
Take `C#CCn1cc(C=C2C(=O)N(C)C(=O)N(C)C2=O)c2cc(Cl)ccc21`: the growth was 107% (inactive).
The same measure, in the same setting: the result for `COc1ccc2occ(C3=C(c4c[nH]c5ccccc45)C(=O)NC3=O)c2c1` reads 63.9% (inactive).
Same read-out and setting: the result for `O=C1/C(=C/c2ccc(O)cc2)COc2ccc(O)c(O)c21` reads 17.6% (inactive); that for `N#C/C(=C\c1c(-c2ccccc2)[nH]c2ccccc12)C(=O)c1ccccc1`, 46.9% (inactive).
Same read-out and setting: the result for `CCCN1CCN(c2ccc3nc(-c4ccc5nc(-c6cc(OC)ccc6OC)[nH]c5c4)[nH]c3c2)CC1` reads 106% (inactive); that for `O=C(NN1C(=O)CSC1c1ccc(Cl)cc1)c1[nH]c2ccc(F)cc2c1-c1ccccc1` (stereo not drawn), 35.2% (inactive).
Take `O=Cc1cc2ccccc2nc1Nc1nccs1`: the growth was 47.6% (inactive).
Regarding `COc1ccc(C2=Nn3c(NN)nnc3SC2)cc1`, the growth is 96.4% (inactive).
The same measure, in the same setting: the result for `COC(=O)/C(=C\c1c(C)[nH]c2ccccc12)S(=O)(=O)c1ccccc1` reads 4.29% (active); that for `COC(=O)C1(C)COP(=O)(Nc2ccc(OC)cc2)OC1` (stereo not drawn), 101% (inactive); that for `O=c1c2cccc(F)c2sc2c(N3CCNCC3)nc3ccccc3c12`, 32.7% (inactive).
With `CCOc1ccc2nc(C)cc(Nc3ccc(Br)cc3)c2c1`, the growth is 97.9% (inactive).
Same read-out and setting: the result for `COc1cccc2c(=O)c3c(sc12)c(NCCCNCCO)nc1ccccc13` reads 49.8% (inactive); that for `O=c1c(-c2nc3ccccc3[nH]2)cc2ccccc2n1Cc1cn(Cc2ccc(N3CCOCC3)cc2)nn1`, 37.4% (inactive); that for `Nc1nc(-c2cnccn2)nn1-c1nc2ccccc2s1`, 99.9% (inactive).
On to `COc1ccc(-c2cn3c(C(=O)Nc4ccccc4Cl)c(-c4ccccc4)c4c3n2CCCC4)cc1`, for which the growth is 83.6% (inactive).
Still for that read-out and setting: the result for `NCCNc1nc2ccccc2c2c(=O)c3cc(F)cc(Cl)c3sc12` reads -49.2% (active); that for `CNCCNc1nc2ccccc2c2c(=O)c3cccc(OC)c3sc12`, 23.7% (inactive).

A further test has as its system OVCAR-5 ovarian. The description is as above. The settings on record: 10 µM unless noted.
Take `CS(=O)(=O)Nc1ccc(C(=O)NC(C(=O)NO)c2ccc(-c3cccc(F)c3)cc2)cc1` (stereo not drawn): the growth is 31.6% (inactive).
Still for that read-out and setting: the result for `COc1cccc2c1C=C1CCCCC3=Cc4c(OC)cccc4OC13O2` reads 63.9% (inactive); that for `COc1cccc(/C(C#N)=C/c2nc3c(N4CCOCC4)nc(Cl)nc3n2C)c1`, -37.6% (active).
Take `NCCOc1ncccc1/C=C1\c2ccccc2-c2ccc(F)cc21`: the growth is 32.1% (inactive).
Still for that read-out and setting: the result for `Cc1ccc2cccc(Oc3ccc(Nc4ncnc5onc(-c6ccccc6)c45)cc3)c2n1` reads 94.6% (inactive).
Still for that read-out and setting: the result for `CCN1C(=O)N(c2ccccc2)C2Nn3c(s/c(=C4\C(=O)N(C(C)C)c5ccccc54)c3=O)=NC21` (stereo not drawn) reads 102% (inactive); that for `c1ccc2c(c1)oc1cc3sccc3nc12`, 109% (inactive); that for `O=C1/C(=C/c2cccc(O)c2)COc2ccc(O)cc21`, 105% (inactive).
On the same count and under the same terms, the result for `COc1cccc(C(=O)Cn2cc(/C=C(\C#N)S(=O)(=O)c3ccccc3)c3ccccc32)c1` reads 47.9% (inactive).
For the molecule `CCOC(=O)C1=C(C)N=c2s/c(=C\c3ccccc3O)c(=O)n2C1c1ccc(OC)c2ccccc12` (stereo not drawn), the growth was 51.6% (inactive).
On the same count and under the same terms, the result for `Cn1c(/C=C(\C#N)c2ccccc2)nc2c(N3CCOCC3)nc(Cl)nc21` reads -50.1% (active); that for `O=S(=O)(Nc1ncccn1)c1ccc(NC2Nc3nc4ccccc4nc3S2)cc1` (stereo not drawn), 96.4% (inactive).
The same measure, in the same setting: the result for `COC(=O)C1(C)CCC[C@]2(C)[C@H]3C[C@H]4C(C(C)C)=C[C@]3(CC[C@@H]12)[C@H]1[C@@H]4[C@@H](OCC#CCN2CCOCC2)CC[C@@H]1OCC#CCN1CCOCC1` (stereo partly drawn) reads 106% (inactive); that for `O=c1c2cc(F)ccc2sc2c(Nc3ccncc3)nc3ccccc3c12`, -2.06% (active); that for `O=C(Cc1ccccc1)NC(c1ccc(Cl)cc1)c1c(O)ccc2ccccc12` (stereo not drawn), 45.7% (inactive).
Still for that read-out and setting: the result for `Cc1c(-c2noc(-c3ccc([N+](=O)[O-])cc3)n2)no[n+]1[O-]` reads 104% (inactive); that for `O=C(c1ccccc1)N(CCc1ccc(Cl)cc1)C(=S)N(C(=O)c1ccccc1)c1ccccc1`, 106% (inactive).
On to `Cc1cc2c(c(C)c1Cl)C(=O)/C(=C/c1cccc([N+](=O)[O-])c1)O2`, for which the growth is 100% (inactive).
`CCN1C(=O)N(CC)C2C1NC(=S)N2/N=C/C=C/c1ccccc1OC` (stereo not drawn): the growth was 45.2% (inactive).
Consider `O=C1Nc2ccccc2/C1=C/c1cccs1`, for which the growth was 95.5% (inactive).
The same measure, in the same setting: the result for `COC(=O)/C(=C\c1c(-c2ccccc2)[nH]c2ccccc12)S(C)(=O)=O` reads 83.5% (inactive); that for `C#CCn1cc(C=C2C(=O)N(C)C(=O)N(C)C2=O)c2cc(Cl)ccc21`, 108% (inactive).
The same measure, in the same setting: the result for `COc1ccc2occ(C3=C(c4c[nH]c5ccccc45)C(=O)NC3=O)c2c1` reads 68.6% (inactive); that for `O=C1/C(=C/c2ccc(O)cc2)COc2ccc(O)c(O)c21`, 43.7% (inactive); that for `N#C/C(=C\c1c(-c2ccccc2)[nH]c2ccccc12)C(=O)c1ccccc1`, 70.5% (inactive).
On to `CCCN1CCN(c2ccc3nc(-c4ccc5nc(-c6cc(OC)ccc6OC)[nH]c5c4)[nH]c3c2)CC1`, for which the growth was 113% (inactive).
Same read-out and setting: the result for `O=C(NN1C(=O)CSC1c1ccc(Cl)cc1)c1[nH]c2ccc(F)cc2c1-c1ccccc1` (stereo not drawn) reads 72% (inactive).
Same read-out and setting: the result for `O=Cc1cc2ccccc2nc1Nc1nccs1` reads 85.6% (inactive); that for `COc1ccc(C2=Nn3c(NN)nnc3SC2)cc1`, 108% (inactive).
With `COC(=O)/C(=C\c1c(C)[nH]c2ccccc12)S(=O)(=O)c1ccccc1`, the growth is 33.6% (inactive).
Still for that read-out and setting: the result for `COC(=O)C1(C)COP(=O)(Nc2ccc(OC)cc2)OC1` (stereo not drawn) reads 108% (inactive); that for `O=c1c2cccc(F)c2sc2c(N3CCNCC3)nc3ccccc3c12`, 61.9% (inactive); that for `CCOc1ccc2nc(C)cc(Nc3ccc(Br)cc3)c2c1`, 97.7% (inactive).
With `COc1cccc2c(=O)c3c(sc12)c(NCCCNCCO)nc1ccccc13`, the growth was 77.8% (inactive).
Take `O=c1c(-c2nc3ccccc3[nH]2)cc2ccccc2n1Cc1cn(Cc2ccc(N3CCOCC3)cc2)nn1`: the growth is 77.3% (inactive).
Still for that read-out and setting: the result for `Nc1nc(-c2cnccn2)nn1-c1nc2ccccc2s1` reads 104% (inactive).
With `COc1ccc(-c2cn3c(C(=O)Nc4ccccc4Cl)c(-c4ccccc4)c4c3n2CCCC4)cc1`, the growth is 79.8% (inactive).
Same read-out and setting: the result for `NCCNc1nc2ccccc2c2c(=O)c3cc(F)cc(Cl)c3sc12` reads -81.6% (active); that for `CNCCNc1nc2ccccc2c2c(=O)c3cccc(OC)c3sc12`, 47.3% (inactive).

The values are drawn from PubChem BioAssay (NCI).
